In the supplement of paper PMC7261846:
Where a name gives a salt, the structure may show the parent alone. ± gives the uncertainty stated by the source.

The molecules below were run on Candida albicans SNY425 biofilm (assay: biofilm OD600 with compound plus antifungal (OD600 (absorbance)); higher = more biofilm remaining). Conditions: assay detail: sustained inhibition (compound + antifungal during 90-min adherence and 24-h growth).

Structure (SMILES)	biofilm OD600
CC(C)C[C@H](NC(=O)N[C@H](C(=O)N[C@@H](CCC(N)=O)C(=O)N[C@@H](C)C=O)[C@@H]1CCNC(=N)N1)C(=O)O [Elastatinal] + OC(Cn1cncn1)(Cn1cncn1)c1ccc(F)cc1F [fluconazole] (first compound 12.5 µM)	0.16 ± 0.014
CCCCC[C@H](CC(=O)NO)C(=O)N[C@H](C(=O)N1CCC[C@H]1CO)C(C)C [Actinonin] + CC[C@H](C)C[C@H](C)CCCCCCCCC(=O)N[C@H]1C[C@@H](O)[C@@H](NCCN)NC(=O)[C@@H]2[C@@H](O)CCN2C(=O)[C@H]([C@H](O)CCN)NC(=O)[C@H]([C@H](O)[C@@H](O)c2ccc(O)cc2)NC(=O)[C@@H]2C[C@@H](O)CN2C(=O)[C@H]([C@@H](C)O)NC1=O [caspofungin] (first compound 12.5 µM)	0.182 ± 0.0058
Nc1ccc(CC(CC(=O)O)C(=O)O)cc1 [4-Amino-D, L-benzylsuccinic acid] + CC[C@H](C)C[C@H](C)CCCCCCCCC(=O)N[C@H]1C[C@@H](O)[C@@H](NCCN)NC(=O)[C@@H]2[C@@H](O)CCN2C(=O)[C@H]([C@H](O)CCN)NC(=O)[C@H]([C@H](O)[C@@H](O)c2ccc(O)cc2)NC(=O)[C@@H]2C[C@@H](O)CN2C(=O)[C@H]([C@@H](C)O)NC1=O [caspofungin] (first compound 12.5 µM)	0.187 ± 0.0071
CCOC(=O)c1ccc(OC(=O)CCCCCNC(=N)N)cc1 [Gabexate mesylate] + C[C@@H]1[C@H](O)[C@@H](C)/C=C/C=C/C=C/C=C/C=C/C=C/C=C/[C@H](O[C@@H]2O[C@H](C)[C@@H](O)[C@H](N)[C@@H]2O)C[C@@H]2O[C@](O)(C[C@@H](O)C[C@@H](O)[C@H](O)CC[C@@H](O)C[C@@H](O)CC(=O)O[C@H]1C)C[C@H](O)[C@H]2C(=O)O [amphotericin B] (first compound 12.5 µM)	0.201 ± 0.0075
C[C@H](NC(=O)[C@@H]1CCCN1C(=O)[C@@H]1CCCN1C(=O)[C@@H](O)[C@H](N)Cc1ccccc1)C(N)=O [Apstatin] + OC(Cn1cncn1)(Cn1cncn1)c1ccc(F)cc1F [fluconazole] (first compound 12.5 µM)	0.118 ± 0.0072
CC(C)CN(C[C@@H](O)[C@H](Cc1ccccc1)NC(=O)O[C@H]1CCOC1)S(=O)(=O)c1ccc(N)cc1 [amprenavir] + CC[C@H](C)C[C@H](C)CCCCCCCCC(=O)N[C@H]1C[C@@H](O)[C@@H](NCCN)NC(=O)[C@@H]2[C@@H](O)CCN2C(=O)[C@H]([C@H](O)CCN)NC(=O)[C@H]([C@H](O)[C@@H](O)c2ccc(O)cc2)NC(=O)[C@@H]2C[C@@H](O)CN2C(=O)[C@H]([C@@H](C)O)NC1=O [caspofungin] (first compound 12.5 µM)	0.201 ± 0.013
C[C@H](CS)C(=O)N1CCC[C@H]1C(=O)O [Captopril] + OC(Cn1cncn1)(Cn1cncn1)c1ccc(F)cc1F [fluconazole] (first compound 12.5 µM)	0.167 ± 0.01
CC1(C)C[C@@H]1C(=O)N/C(=C\CCCCSC[C@H](N)C(=O)O)C(=O)O [Cilastatin] + CC[C@H](C)C[C@H](C)CCCCCCCCC(=O)N[C@H]1C[C@@H](O)[C@@H](NCCN)NC(=O)[C@@H]2[C@@H](O)CCN2C(=O)[C@H]([C@H](O)CCN)NC(=O)[C@H]([C@H](O)[C@@H](O)c2ccc(O)cc2)NC(=O)[C@@H]2C[C@@H](O)CN2C(=O)[C@H]([C@@H](C)O)NC1=O [caspofungin] (first compound 12.5 µM)	0.199 ± 0.02
CCOC(=O)[C@H](CCc1ccccc1)N[C@@H](C)C(=O)N1CCC[C@H]1C(=O)O [Enalapril] + C[C@@H]1[C@H](O)[C@@H](C)/C=C/C=C/C=C/C=C/C=C/C=C/C=C/[C@H](O[C@@H]2O[C@H](C)[C@@H](O)[C@H](N)[C@@H]2O)C[C@@H]2O[C@](O)(C[C@@H](O)C[C@@H](O)[C@H](O)CC[C@@H](O)C[C@@H](O)CC(=O)O[C@H]1C)C[C@H](O)[C@H]2C(=O)O [amphotericin B] (first compound 12.5 µM)	0.197 ± 0.023
CC(C)(C)NC(=O)[C@@H]1CN(Cc2cccnc2)CCN1C[C@@H](O)C[C@@H](Cc1ccccc1)C(=O)N[C@H]1c2ccccc2C[C@H]1O [indinavir] + OC(Cn1cncn1)(Cn1cncn1)c1ccc(F)cc1F [fluconazole] (first compound 12.5 µM)	0.17 ± 0.015
O=c1oc(Cl)c(Cl)c2ccccc12 [3,4-Dichloroisocoumarin] + OC(Cn1cncn1)(Cn1cncn1)c1ccc(F)cc1F [fluconazole] (first compound 12.5 µM)	0.154 ± 0.014
NCC1CCC(C(=O)N[C@@H](Cc2ccccc2)C(=O)Nc2ccc(CC(=O)O)cc2)CC1 (stereo partly drawn) + OC(Cn1cncn1)(Cn1cncn1)c1ccc(F)cc1F [fluconazole] (first compound 12.5 µM)	0.13 ± 0.018
CSCCC(C=O)NC(=O)C(CC(C)C)NC(=O)[C@H](CC(C)C)NC(C)=O (stereo partly drawn) [Calpain Inhibitor II (ALLM)] + OC(Cn1cncn1)(Cn1cncn1)c1ccc(F)cc1F [fluconazole] (first compound 12.5 µM)	0.146 ± 0.0052
CC1CNc2c(cccc2S(=O)(=O)N[C@@H](CCCNC(=N)N)C(=O)N2CC[C@@H](C)C[C@@H]2C(=O)O)C1 (stereo partly drawn) [Argatroban] + C[C@@H]1[C@H](O)[C@@H](C)/C=C/C=C/C=C/C=C/C=C/C=C/C=C/[C@H](O[C@@H]2O[C@H](C)[C@@H](O)[C@H](N)[C@@H]2O)C[C@@H]2O[C@](O)(C[C@@H](O)C[C@@H](O)[C@H](O)CC[C@@H](O)C[C@@H](O)CC(=O)O[C@H]1C)C[C@H](O)[C@H]2C(=O)O [amphotericin B] (first compound 12.5 µM)	0.191 ± 0.0048
O=C[C@@H]1CCCN1C(=O)[C@@H]1CCCN1C(=O)OCc1ccccc1 [Z-Prolyl-prolinal] + OC(Cn1cncn1)(Cn1cncn1)c1ccc(F)cc1F [fluconazole] (first compound 12.5 µM)	0.0978 ± 0.0091
O=C(O)CNC(=O)C(CS)Cc1ccccc1 (racemic) [DL-Thiorphan] + CC[C@H](C)C[C@H](C)CCCCCCCCC(=O)N[C@H]1C[C@@H](O)[C@@H](NCCN)NC(=O)[C@@H]2[C@@H](O)CCN2C(=O)[C@H]([C@H](O)CCN)NC(=O)[C@H]([C@H](O)[C@@H](O)c2ccc(O)cc2)NC(=O)[C@@H]2C[C@@H](O)CN2C(=O)[C@H]([C@@H](C)O)NC1=O [caspofungin] (first compound 12.5 µM)	0.163 ± 0.0098
N[C@H](C(=O)O)[C@@H]1CC(Cl)=NO1 [Acivicin] + C[C@@H]1[C@H](O)[C@@H](C)/C=C/C=C/C=C/C=C/C=C/C=C/C=C/[C@H](O[C@@H]2O[C@H](C)[C@@H](O)[C@H](N)[C@@H]2O)C[C@@H]2O[C@](O)(C[C@@H](O)C[C@@H](O)[C@H](O)CC[C@@H](O)C[C@@H](O)CC(=O)O[C@H]1C)C[C@H](O)[C@H]2C(=O)O [amphotericin B] (first compound 4 µM)	0.181 ± 0.006
O=C(NCCCCN1CCOCC1)c1cc2ccccc2o1 + OC(Cn1cncn1)(Cn1cncn1)c1ccc(F)cc1F [fluconazole] (first compound 12.5 µM)	0.158 ± 0.008
